Reference: PubChem BioAssay AID504697 (The Scripps Research Institute Molecular Screening Center, 2011)
The source made the active and inactive calls.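 Rule for the calls: active = EC50 at or below 10 µM; inactive = EC50 above 10 µM.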

Assay: compound autofluorescence in calcium buffer – biochemical, fluorescence, no RTF in test wells, artefact control for cardiac thin filament activator project, dose response (AID 504697);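 note: emission near 535 nm under roughly 485 nm excitation as for IANBD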
Conditions: compound-only fluorescence in RTF assay buffer with Ca2+ (no RTF in test wells), artifact counterscreen

| Structure (SMILES) | EC50 |
| --- | --- |
| CCN(CC)C(=S)SCC(=O)c1c(C)[nH]c2ccccc12 | > 71.5 µM (inactive) |
| Cc1cc(/C=C2\SC(=S)N(C)C2=O)c(C)n1-c1ccccc1O | 15.7 µM (inactive) |
| COc1ccc(CNC(=O)c2sc(=S)n(-c3ccccc3)c2N)cc1 | > 71.5 µM (inactive) |
| Cc1ccc(-c2ccc(OC(=O)c3ccc(=O)[nH]c3)c(C)c2)cc1 | > 71.5 µM (inactive) |
| CCn1nc(-c2ccccc2)c2nc3ccccc3nc21 | 10.3 µM (inactive) |
| CCN(CC)c1ccc(/C=c2\sc3nc4ccccc4n3c2=O)c(O)c1 | 14.4 µM (inactive) |
| C=CCn1c(=O)[nH]c2nc3cc(N=CN(C)C)c(C)cc3nc2c1=O | 4.96 µM (active) |
| Cc1cc2nc(C3CCCN(C(=O)NCc4ccccc4)C3)[nH]c2cc1C (stereo unspecified) | > 71.6 µM (inactive) |
| N#C/C(=C\c1ccc(N2CCOCC2)o1)C(=O)NC1CCCCC1 | 16.5 µM (inactive) |
| COc1ccc(N/C=C2\C(=O)CCc3c2oc2cc(Cl)c(O)c(Cl)c32)cc1 | 7.28 µM (active) |
| O=C1c2ccsc2SCCN1Cc1ccc(F)cc1 | > 71.5 µM (inactive) |
| COc1ccc(C)cc1NC(=O)C12CCC(C)(C(=O)O1)C2(C)C (stereo unspecified) | > 71.5 µM (inactive) |
| COc1ccccc1C(=O)Oc1ccc2c(c1)O/C(=C\c1ccncc1)C2=O | 30.9 µM (inactive) |
| Oc1ccc2ccc3cccc[n+]3c2c1 | 2.46 µM (active) |
| COc1ccc(/C=N/NC(=O)c2cc(OC)c(OC)c(OC)c2)cc1CN1CCc2cc(OC)c(OC)cc2C1C (stereo unspecified) | > 71.5 µM (inactive) |
| CC1CN(c2ccc(NS(=O)(=O)c3ccccc3)cc2C(=O)O)CC(C)O1 (stereo unspecified) | > 71.5 µM (inactive) |
| COc1ccc(/C=C2/SC(c3ccc(C)cc3)=NC2=O)cc1OC | 1.43 µM (active) |
| O=C(Nc1ccc(Cl)cn1)C1COc2ccccc2O1 (stereo unspecified) | > 71.5 µM (inactive) |

| Structure (SMILES) | EC50 |
| --- | --- |
| O=C(CO/N=C/c1ccccc1OC(F)F)NCc1cccs1 | > 71.5 µM (inactive) |
| CC(C)(C)C(=O)/C=c1\s/c(=C\c2ccc(-c3ccc([N+](=O)[O-])cc3)o2)c(=O)n1CC(=O)NC(N)=O | 1.72 µM (active) |
| CCN1C(=O)/C(=C/C=C2/SCCN2C)SC1=S | 2.63 µM (active) |
| CCn1c(=O)c(C(=O)CN2CCCc3ccccc32)c(N)n(Cc2ccccc2)c1=O | 62.2 µM (inactive) |
| Cc1ccc(N=Nc2c(O)n(CN3CCOCC3)c3ccccc23)cc1 | > 71.5 µM (inactive) |
| COc1ccc(C(=O)/C=C/c2cn(CC(O)CN3CCN(C)CC3)c3ccccc23)cc1OC (stereo unspecified) | 25.7 µM (inactive) |
| O=C(/C=C/c1cn(CC(O)CN2CCCCC2)c2ccccc12)c1cccs1 (stereo unspecified) | 34.6 µM (inactive) |
| CCN(CC)c1ccc(/C=c2\sc3nnc(-c4ccccc4Cl)n3c2=O)cc1 | 0.644 µM (active) |
| Cc1ccc(NC(=O)COc2ccc(/C=N/NC(=O)CSCc3ccccc3)cc2)cc1 | > 71.5 µM (inactive) |
| CCOC(=O)c1sc(N)c(C#N)c1COC(=O)CNC(=O)c1cc(OC)c(OC)c(OC)c1 | 49.3 µM (inactive) |
| Cc1ccc(C)c(C(=O)CSc2n[nH]c(C(C)C)n2)c1 | > 71.5 µM (inactive) |
| CC(C)CN1CCN(Cc2cccn2-c2ccc(Cl)cn2)CC1CCO (stereo unspecified) | > 71.5 µM (inactive) |
| O=C(CNCc1cccs1)Nc1ccc(S(=O)(=O)N2CCCCC2)cc1 | > 71.5 µM (inactive) |
| Cc1nnc(SCC(=O)NC(C)(C)C)n1C1CCCCC1 | > 71.5 µM (inactive) |
| CC(=O)Oc1ccc(N2C(=O)C3C(C2=O)C(C(=O)c2ccc(Cl)cc2)N2CCCC32)cc1 (stereo unspecified) | 58.7 µM (inactive) |
| COc1ccc(NC(=O)/C(C#N)=C\c2ccc(N3CCOCC3)o2)cc1 | 3.63 µM (active) |
| CNC(=O)N(O)C1N(C)C(=O)N(CC(=O)OC)C1(C)C (stereo unspecified) | > 71.5 µM (inactive) |
| CCCN1C=CC(=CC=C(C#N)C#N)C=C1 | 19.9 µM (inactive) |
